For experiment [1], the system named is Jurkat. The experiment can be described thus: mean cell size (FSC-A) relative to DMSO control (fraction of control); higher = larger cells. Particulars: 48 h. Put shortly:
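Jurkat cells seeded at 600 cells/µl were incubated 1 h, then exposed for 48h to the Enzo Screen-Well FDA Approved Drug Library v2.0 at 25µM in 0.9% (v/v) final DMSO. Drugs that cut counts below 20% of controls were diluted 10-fold and retested, down to 25nM. Cell count and mean cell size (forward scatter area) were read on an Accuri C6 flow cytometer, relative to solvent-only controls. Plates held 6-12 controls; values are means of 3 biological replicates.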

In experiment [2] the test system is Jurkat. The experiment can be described thus: cell count relative to DMSO control (fraction of control); higher = more cells (less growth inhibition). Particulars: 48 h.

Where a name gives a salt, the structure may show the parent alone. ± gives the standard deviation.

In the case of `N=C(N)NC(=O)c1nc(Cl)c(N)nc1N` [Amiloride·HCl·2H2O] (concentration: 25 µM), the mean cell size in experiment [1] amounted to 0.945 ± 0.055. In experiment [2], this compound returned a cell count of 0.504 ± 0.045.

In experiment [1], `CN(C)c1ccc(O)c2c1C[C@H]1C[C@H]3[C@H](N(C)C)C(=O)C(C(N)=O)=C(O)[C@@]3(O)C(=O)C1=C2O` [Minocycline] (concentration: 2.5 µM) had a mean cell size of 0.969 ± 0.027. This compound also registered a cell count in experiment [2] of 0.894 ± 0.04.

Regarding `CC(=O)c1ccc(S(=O)(=O)NC(=O)NC2CCCCC2)cc1` [Acetohexamide] (concentration: 25 µM), in experiment [1], the mean cell size is 1.02 ± 0.063. In experiment [2], this compound came in with a cell count of 0.723 ± 0.068.

As for `CN(C)CCOC(=O)C(c1ccccc1)C1(O)CCCC1` (stereo not drawn) [Cyclopentolate] (concentration: 25 µM), the mean cell size in experiment [1] amounted to 0.996 ± 0.057. In experiment [2], this compound displayed a cell count of 0.596 ± 0.08.

In experiment [1], `CCCc1nc2c(C)cc(-c3nc4ccccc4n3C)cc2n1Cc1ccc(-c2ccccc2C(=O)O)cc1` [Telmisartan] (concentration: 25 µM) came in with a mean cell size of 0.951 ± 0.032. The compound also returned a cell count in experiment [2] of 0.725 ± 0.051.

In experiment [1], `CC(=O)O[C@]1(C(C)=O)CC[C@H]2[C@@H]3C[C@H](C)C4=CC(=O)CC[C@]4(C)[C@H]3CC[C@@]21C` [Medroxyprogesterone Acetate] (concentration: 25 µM) returned a mean cell size of 0.956 ± 0.065. Also, the cell count in experiment [2] is 0.352 ± 0.042.

The compound `CC=CC(=O)N(CC)c1ccccc1C` [Crotamiton] (concentration: 25 µM) yielded a mean cell size in experiment [1] of 0.972 ± 0.034. This compound had a cell count in experiment [2] of 0.809 ± 0.17.

The compound `CCC[C@@H]1C[C@@H](C(=O)N[C@@H]([C@H]2O[C@H](SC)[C@H](O)[C@@H](O)[C@H]2O)[C@@H](C)O)N(C)C1` [Lincomycin·HCl] (concentration: 25 µM) yielded a mean cell size in experiment [1] of 1.1 ± 0.045. The compound further yielded a cell count in experiment [2] of 0.754 ± 0.11.

Regarding `Nc1nc(Cl)nc2c1ncn2[C@H]1C[C@H](O)[C@@H](CO)O1` [Cladribine] (concentration: 250 nM), the mean cell size in experiment [1] was 1.17 ± 0.034. The compound further came in with a cell count in experiment [2] of 0.268 ± 0.024.

In experiment [1], `CC(C)NCC(O)c1ccc(NS(C)(=O)=O)cc1` (stereo not drawn) [Sotalol·HCl] (concentration: 25 µM) gave a mean cell size of 0.893 ± 0.059. In experiment [2], the cell count amounted to 0.268 ± 0.17.

Take `O=C1NC(c2ccccc2)(c2ccccc2)C(=O)N1COP(=O)(O)O` [Fosphenytoin·Na Pentahydrate] (concentration: 25 µM): the mean cell size in experiment [1] worked out at 0.887 ± 0.058. In experiment [2], this compound displayed a cell count of 0.498 ± 0.074.

With `CCC(=O)NCC[C@@H]1CCc2ccc3c(c21)CCO3` [Ramelteon] (concentration: 25 µM), the mean cell size in experiment [1] worked out at 1.04 ± 0.066. This compound registered a cell count in experiment [2] of 0.926 ± 0.11.

With `C#CCN[C@@H]1CCc2ccccc21` [Rasagiline Mesylate] (concentration: 25 µM), in experiment [1], the mean cell size came to 1.03 ± 0.024. In experiment [2], this compound displayed a cell count of 1.01 ± 0.058.

Regarding `CCCC(CCC)C(=O)O` [Valproic Acid] (concentration: 25 µM), the mean cell size in experiment [1] was 0.986 ± 0.028. The compound further yielded a cell count in experiment [2] of 0.728 ± 0.029.

In turn, `COc1ccc(CC2c3cc(OC)c(OC)cc3CC[N+]2(C)CCC(=O)OCCCCCOC(=O)CC[N+]2(C)CCc3cc(OC)c(OC)cc3C2Cc2ccc(OC)c(OC)c2)cc1OC` (stereo not drawn) [Atracurium Besylate] (concentration: 25 µM) gave a mean cell size in experiment [1] of 1.04 ± 0.008. Further, the cell count in experiment [2] was 0.264 ± 0.023.

In experiment [1], `COC(=O)Nc1nc2cc(C(=O)c3ccccc3)ccc2[nH]1` [Mebendazole] (concentration: 250 nM) registered a mean cell size of 0.965 ± 0.029. Moreover, in experiment [2], the cell count turned out to be 0.686 ± 0.074.

`CC(=O)OCC(=O)[C@@]12OC(C)(C)O[C@@H]1C[C@H]1[C@@H]3C[C@H](F)C4=CC(=O)C=C[C@]4(C)[C@@]3(F)[C@@H](O)C[C@@]12C` [Fluocinonide] (concentration: 25 µM) returned a mean cell size in experiment [1] of 0.944 ± 0.027. The cell count in experiment [2] was 0.551 ± 0.03.

`CN1CCN(CCCN2c3ccccc3Sc3ccc(C(F)(F)F)cc32)CC1` [Trifluoperazine·HCl] (concentration: 2.5 µM) gave a mean cell size in experiment [1] of 1.072 ± 0.01. This compound had a cell count in experiment [2] of 0.776 ± 0.13.

Turning to `CCC(=O)O[C@]1(C(=O)CCl)[C@@H](C)C[C@H]2[C@@H]3CCC4=CC(=O)C=C[C@]4(C)[C@@]3(F)[C@@H](O)C[C@@]21C` [Clobetasol Propionate] (concentration: 25 µM), in experiment [1], the mean cell size amounted to 0.898 ± 0.015. In addition, in experiment [2], the cell count was 0.881 ± 0.18.

Compound `Cc1nc(-c2ccc(OCC(C)C)c(C#N)c2)sc1C(=O)O` [Febuxostat] (concentration: 25 µM) had a mean cell size in experiment [1] of 1 ± 0.024. This compound registered a cell count in experiment [2] of 0.592 ± 0.028.

Regarding `CC(C)C(=O)Nc1ccc([N+](=O)[O-])c(C(F)(F)F)c1` [Flutamide] (concentration: 25 µM), the mean cell size in experiment [1] came to 0.918 ± 0.033. The compound further returned a cell count in experiment [2] of 0.329 ± 0.14.

The compound `CCOC(=O)c1ccc(C#Cc2ccc3c(c2)C(C)(C)CCS3)nc1` [Tazarotene] (concentration: 25 µM) yielded a mean cell size in experiment [1] of 0.894 ± 0.021. The same compound came in with a cell count in experiment [2] of 0.698 ± 0.18.

The compound `CC(C)(C#N)c1cc(Cn2cncn2)cc(C(C)(C)C#N)c1` [Anastrozole] (concentration: 25 µM) displayed a mean cell size in experiment [1] of 0.98 ± 0.021. In experiment [2], this compound returned a cell count of 0.933 ± 0.054.

`COc1ccccc1Oc1c(NS(=O)(=O)c2ccc(C(C)(C)C)cc2)nc(-c2ncccn2)nc1OCCO` [Bosentan] (concentration: 25 µM) came in with a mean cell size in experiment [1] of 0.975 ± 0.018. Also, the cell count in experiment [2] was found to be 0.675 ± 0.068.

The record behind these values is the supplement of paper PMC4709259.
